# Experimental data: PMC4336329 (PLoS ONE, 2015)
# Among all 310,000 compounds or so, about 14,000 (4.5%) showed an effect of 50% or more. The effect is printed as a negative number. This excerpt belongs to a sample that is enriched for strong results.
# Biological target: human ether-à-go-go-related gene (hERG) potassium channel (human, UniProt Q12809)
# Experiment: primary screen, population patch clamp on CHO cells stably expressing hERG; higher = less effect of the substance
# 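Note: peak tail current of the secondary pulse compared with the same well before compound.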
# Chain of human ether-à-go-go-related gene (hERG) potassium channel (Q12809 whole entry, looked up): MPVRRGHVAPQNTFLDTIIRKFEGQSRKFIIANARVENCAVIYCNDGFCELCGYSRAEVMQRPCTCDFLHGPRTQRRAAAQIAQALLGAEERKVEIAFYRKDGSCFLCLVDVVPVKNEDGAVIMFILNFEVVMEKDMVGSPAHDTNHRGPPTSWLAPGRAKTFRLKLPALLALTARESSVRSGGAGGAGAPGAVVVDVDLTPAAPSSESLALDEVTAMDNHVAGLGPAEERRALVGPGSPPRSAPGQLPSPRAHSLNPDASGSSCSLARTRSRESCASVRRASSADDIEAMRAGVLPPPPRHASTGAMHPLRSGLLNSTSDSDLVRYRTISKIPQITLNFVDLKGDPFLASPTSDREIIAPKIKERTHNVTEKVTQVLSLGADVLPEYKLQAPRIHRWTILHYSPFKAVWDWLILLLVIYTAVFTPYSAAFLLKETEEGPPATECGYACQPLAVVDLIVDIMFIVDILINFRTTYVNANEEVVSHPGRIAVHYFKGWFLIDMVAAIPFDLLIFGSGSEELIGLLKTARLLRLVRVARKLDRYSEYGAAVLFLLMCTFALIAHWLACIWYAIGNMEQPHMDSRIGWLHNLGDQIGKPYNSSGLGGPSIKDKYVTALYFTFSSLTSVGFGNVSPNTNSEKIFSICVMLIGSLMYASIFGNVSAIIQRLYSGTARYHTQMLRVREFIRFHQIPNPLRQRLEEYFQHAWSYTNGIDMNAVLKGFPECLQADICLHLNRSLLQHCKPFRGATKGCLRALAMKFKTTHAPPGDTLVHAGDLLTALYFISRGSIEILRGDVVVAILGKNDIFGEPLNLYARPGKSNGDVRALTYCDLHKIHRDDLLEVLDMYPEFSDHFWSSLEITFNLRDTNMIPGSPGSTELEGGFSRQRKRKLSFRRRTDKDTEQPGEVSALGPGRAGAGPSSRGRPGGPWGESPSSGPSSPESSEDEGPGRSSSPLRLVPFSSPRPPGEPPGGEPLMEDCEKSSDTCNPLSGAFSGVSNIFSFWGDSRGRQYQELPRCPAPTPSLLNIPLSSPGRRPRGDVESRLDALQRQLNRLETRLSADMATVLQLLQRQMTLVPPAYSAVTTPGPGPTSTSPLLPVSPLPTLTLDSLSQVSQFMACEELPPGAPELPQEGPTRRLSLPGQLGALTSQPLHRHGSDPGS
row,Compound,"hERG current change (%, negative = inhibition) at 10uM"
1,CCC1(C)Cc2c(sc3nnn(CC(=O)Nc4cccc5ccccc45)c(=O)c23)CO1 (stereo not shown),3.09%
2,COC(=O)c1ccc(NC(=O)C[n+]2ccccc2C)cc1.[Cl-],10.1%
3,O=C(CSc1n[nH]c(-c2ccncc2)n1)NCCc1ccccc1,13.2%
4,CSc1ncccc1C(=O)OCC(=O)Nc1cc(C(F)(F)F)ccc1N1CCOCC1,-20.2%
5,CCOC(=O)c1ccccc1NC(=O)c1cccc2c1C(=O)N(C1CCN(C(=O)OCC)CC1)C2,-30.4%
6,CC(C)(C)C(=O)N1CCN(c2ccc([N+](=O)[O-])c(NCc3cccnc3)c2)CC1,-29.3%
7,O=C(CCS(=O)(=O)c1ccc(Cl)cc1)N1CCN(c2ccc(F)cc2)CC1,-76.1%
8,CCn1c(=N)n(CC(O)COc2cccc(C)c2)c2ccccc21.Cl (stereo not shown),-58.6%
9,Cc1ccc(Nc2cc(C)nc3c(C)cccc23)cc1,-53.3%
10,Cc1cc(C)c(S(=O)(=O)N2CCCC(C(=O)NCc3cccnc3)C2)c(C)c1 (stereo not shown),-27%
11,COc1ccc(-c2noc(CCC(=O)N3CCN(Cc4ccccc4)CC3)n2)cc1,-32.8%
12,CCOC(=O)c1cc2c(=O)n3ccccc3nc2n(C(C)C)c1=NC(=O)c1c(-c2c(F)cccc2Cl)noc1C,2.48%
13,Nc1ccccc1C(=O)NCCCN1CCN(c2cccc(Cl)c2)CC1,-71.4%
14,CCNC(=O)C1CC(=O)N(c2ccc(Br)cc2)C1 (stereo not shown),2.64%
15,CCOc1cc(CN2CCC(CO)(Cc3cccc(C(F)(F)F)c3)CC2)ccc1OC,-76.6%
16,Cn1cnc(S(=O)(=O)N2CCN(c3cccc(C(F)(F)F)c3)CC2)c1,7.43%
17,COc1ccc(S(=O)(=O)N2CCN(C)CC2)cc1C,7.28%
18,CCC1=C(OC(=O)N(CC)CC)N2C(=O)OC(=NCCc3c[nH]c4ccccc34)[C@]2(C)[C@H]2C1=CC[C@H]1C(=O)N(CC)C(=O)[C@H]12,-9.68%
19,Cc1ccc(S(=O)(=O)N2CCC(C(=O)OC(C)C(=O)NC3CCCCC3C)CC2)cc1C (stereo not shown),-25.4%
20,O=C(Nc1ncc2c(n1)CC(c1ccc(Cl)cc1)CC2=O)c1ccco1 (stereo not shown),-71.6%
21,CN(C)CCn1c(=O)n(-c2cccc(Cl)c2)c(=O)c2c3c(sc21)CCCCC3,-20.7%
22,CC(C)CCN1CCN(Cc2ccsc2)CC1CCO (stereo not shown),-6.33%
23,CC(C)OC(=O)CSc1nnc(CNc2ccc(Cl)cc2)n1Cc1ccccc1,-33%

row,Compound,"hERG current change (%, negative = inhibition) at 10uM"
1,COc1ccc(C(C(=O)NC2CCCC2)N(C(=O)c2ccoc2C)c2cc(C)cc(C)c2)cc1 (stereo not shown),-10.9%
2,COc1ccc(CCC(=O)NCCS(=O)(=O)N2CCN(c3ccccc3)CC2)cc1,-36.6%
3,CC(=O)c1c(C)[nH]c(C(=O)OCC(=O)Nc2cc(C(F)(F)F)ccc2N2CCOCC2)c1C,-56.1%
4,CCS(=O)(=O)c1ccc(O)c(NC(=O)COc2ccc(OC)cc2)c1,1.82%
5,CC(C)Sc1cc(N2CCOCC2)nc(-c2ccccc2)n1,2.76%
6,CCN(CC)CCCN1C(=O)CSC1c1ccc([N+](=O)[O-])cc1.Cl (stereo not shown),-72.8%
7,O=C(Cn1cnc2c(nnn2Cc2ccc(F)cc2)c1=O)NCc1ccc2c(c1)OCO2,-17.2%
8,O=C(Nc1ccccc1)N1CCN(c2ccc(F)cc2)CC1,-7.74%
9,COc1ccc(C(c2sc3nc(C)nn3c2O)N2CCC3(CC2)OCCO3)cc1 (stereo not shown),-2.74%
10,COc1ccc(C2c3ccc(O)cc3Oc3ncn(Cc4ccco4)c(=N)c32)cc1 (stereo not shown),-71.9%
11,CN1CCN(C(CNC(=O)C(=O)Nc2ccc3c(c2)OCO3)c2ccc(F)cc2)CC1 (stereo not shown),-44.3%
12,Cc1ccc(-n2c(SCC(=O)NCc3cccs3)nnc2-c2ccoc2C)cc1,-74.8%
13,CCN(Cc1cccc(OC)c1)CC1CCCN(CCc2cccc(OC)c2)C1 (stereo not shown),-47.3%
14,COc1ccc(NC(=O)c2ccccc2NC(=O)C2CC=CCC2C(=O)O)cc1 (stereo not shown),15.6%
15,CSc1ccccc1C(=O)N1CCC(CCC(=O)NC2CC2)CC1,11.6%
16,c1ccc(CNc2nc(-c3ccccc3)nc3ccccc23)cc1,4.15%
17,COc1ccc(CC2(CO)CCN(CC3=Cc4cc(Cl)ccc4OC3)CC2)cc1,-58.3%
18,S=C(NCc1ccccn1)Nc1ccccc1,16.3%
19,COc1ccccc1C(=O)Nc1ccc2c(c1)nc(CN1CCCCC1)n2C,-21.8%
20,COc1ccc(C(CNc2ncnc3sc(C)c(C)c23)N(C)C)cc1 (stereo not shown),-56.4%
21,COc1ccc(Cl)cc1NC(=O)CN1CCC(NC(=O)C2CC2)CC1,-52%
22,COc1ccc(CNC(=O)C(c2ccc(C)o2)N(C(=O)c2csnn2)c2ccc(C(C)C)cc2)cc1 (stereo not shown),-42.9%
23,Cc1ccc(NC(=O)CC(=O)Nc2ccc(C)c(C)c2)cc1C,11.7%

row,Compound,"hERG current change (%, negative = inhibition) at 10uM"
1,Cc1cc(C(=O)N(Cc2nnc(-c3ccc(Cl)cc3)o2)C(C)C)c2ccccc2n1,-58.5%
2,Cc1noc(C)c1S(=O)(=O)N1CCC(C(=O)N2CCN(c3ccccc3Cl)CC2)CC1,-13.6%
3,Cc1ccc(-c2nc(-c3cccnc3)sc2CC(=O)O)cc1,11%
4,COc1ccc(-c2cc(-c3ccc(Br)cc3)nc3ncnn23)cc1OC,-34.4%
5,CCN1CCN(c2nc(Nc3ccc(OC)cc3)nc(N)c2[N+](=O)[O-])CC1,-32.2%
6,COc1ccc(C2Nc3ccccc3C(=O)N2O)cc1CN1CCOCC1 (stereo not shown),-2.72%
7,CN(C)CCOc1ccccc1C(C)(C)C.O=C(O)C(=O)O,5.47%
8,O=C(Nc1ccccc1)C1=C[C@H](c2coc3ccccc3c2=O)C[C@H](OCCCCO)O1,-70.3%
9,COc1cc2c(c(OC)c1OC)-c1c(cc3c(c1OC)OCO3)C1OC2[C@@H](C)[C@H]1C (stereo partly shown),-4.76%
10,O=C(NCc1nc2ccccc2[nH]1)C1=C[C@H](c2ccc(Br)cc2)C[C@H](OCc2ccc(CO)cc2)O1,3.89%
11,COCCn1c(Cc2ccccc2)nnc1SCC(=O)N(C)C,14.3%
12,O=C1CC(N2CCN(c3ccc(F)cc3)CC2)C(=O)N1Cc1ccccc1 (stereo not shown),-17.6%
13,O=C(CSc1ccccc1)N1CCCC(N2CCN(c3cccc(Cl)c3)CC2)C1 (stereo not shown),-54.1%
14,COCCN1CCN(C(=O)c2cc(COc3ccc(F)cc3Cl)on2)CC1,-3.91%
15,Cc1cccnc1NC(=O)c1cccc(S(=O)(=O)N2CCN(c3ccc(F)cc3)CC2)c1,-35.1%
16,CCc1nnc(NC(=O)CSc2ccc(-c3ccc(C)cc3)nn2)s1,9.49%
17,CCOC(=O)N1CCN(C(=O)CCn2c(=S)[nH]c3cc(OCC)c(OCC)cc3c2=O)CC1,-7.21%
18,CCOC(=O)N1CCN(C(=O)CSCC(=O)Nc2nc(-c3ccc(C)cc3)cs2)CC1,-14.1%
19,Cc1cc(C(=O)NCC(=O)OCC(=O)N(C(C)C)C(C)C)ccc1[N+](=O)[O-],10.6%
20,COc1ccc(CCC(C)NCc2cc(OC)cc(OC)c2)cc1 (stereo not shown),-42.3%
21,CCN(CC)Cc1c(C(=O)N/N=C(\C)c2ccncc2)nnn1-c1nonc1N,-80.3%
22,O=C(Nc1ccc(S(=O)(=O)Nc2ncccn2)cc1)c1cccc(S(=O)(=O)N2CCCC2)c1,-4.1%
23,C=CCc1ccc(OCCOCCOc2cccc3cccnc23)c(OC)c1,-29.3%

row,Compound,"hERG current change (%, negative = inhibition) at 10uM"
1,Cc1cc(CN(C)C(=O)C2CCC(=O)N(CCc3cccc(F)c3)C2)on1 (stereo not shown),9.94%
2,CCOC(=O)N1CCN(c2cc(C)c(C(C)=O)cc2F)CC1,2.71%
3,CCOc1ccc(-c2cnc3ccccc3n2)cc1,14.3%
4,Cc1c(C(=O)NNC(=O)c2ccccc2O)oc2ccc(Br)cc12,8.46%
5,CCCn1nnnc1SCC(=O)Nc1cccc(NC(=O)c2ccco2)c1,-34.8%
6,CCC(C)(C)n1nnnc1C(C(C)C)N1CCN(C(=O)c2ccco2)CC1 (stereo not shown),-29.7%
7,CCCCC(=O)N/N=C/c1ccc(-c2ccc([N+](=O)[O-])cc2)o1,-21.9%
8,N#CCSc1nnc(C2CCCCC2)n1Cc1ccccc1,-11.6%
9,COC(=O)c1ccccc1NC(=O)CN1CCC(NC(=O)c2ccc(C)cc2)CC1,8.67%
10,COc1cccc(-c2ccc(NC(=O)C3CCCN(Cc4cnn(C)c4)C3)cc2)c1 (stereo not shown),-37%
11,Cc1cc(NCCCN2CCOCC2)n2ncc(-c3ccccc3)c2n1,-21%
12,CC(C)CCNC(=O)CN(Cc1cccs1)C(=O)CCC(=O)Nc1nccs1,-10.6%
13,CNC(=O)CCN(Cc1ccco1)S(=O)(=O)c1ccc(OC)c(OC)c1,14.1%
14,CCCCN(C)CCNC(=O)CCn1nc(-c2ccc(Cl)cc2)ccc1=O,-67.1%
15,Cc1noc2ncnc(N3CCCC3)c12,5.93%
16,CCCc1cc(C(=O)NNC(=S)NCC)c2ccccc2n1,18.1%
17,OCCN(Cc1ccccc1)Cc1ccc(C(F)(F)F)cc1,-3.33%
18,COc1ccc(N2CC(C(=O)N3CCOCC3)CC2=O)cc1 (stereo not shown),18.3%
19,Cc1nc2cc(C(F)(F)F)ccc2n1C1CCN(Cc2nnnn2Cc2ccc3c(c2)OCO3)CC1,-54.1%
20,Cc1ccc(CN2CCN(Cc3cnc(N4CCOCC4)s3)CC2CCO)cc1 (stereo not shown),-46.7%
21,Cn1c(=O)cc(OCCCC(=O)NCc2ccc(F)cc2Cl)c2ccccc21,-15.1%
22,N#Cc1ccsc1NC(=O)COc1ccc(-c2nnco2)cc1,1.95%
